Where “and” joins values, the source holds several entries; their conditions need not be identical. Identical values can stand only once. Compounds without any hit were thinned out: in the full panel of roughly 83,000, 20% have a hit.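 Cell lines were cultured in 96-well plates, exposed to a single compound concentration, and assessed for percent growth 48 hours later.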 Calls of active or inactive are those of the source. The calls were made as follows: active = growth percent below 10; inactive = the rest.

This assay concerns MDA-MB-468 breast. The experiment in a line: NCI-60 one-dose screen, 48 h (100 = growth as untreated, 0 = no growth, -100 = all killed). The conditions noted are these: 10 µM unless noted.
Regarding `C[N+]1(CC#CC[N+]2(C)CCCC2)CCCC1`, the growth is 98.6% (inactive).
The result for `CC1=C(SCCC(=O)OCC(=O)NCCC[Te]c2ccccc2)C(=O)c2ccccc2C1=O` reads 9.39% (active).
Next, `Cc1cc[c-]cc1.Fc1c[c-]c(-c2ccccn2)c(F)c1.N#CCC[PH+](CCC#N)c1ccccc1.[Pt+2]`: 37% (inactive).
As to `CC(=O)[O][Hg][c]1c(N)c(C)cc(C)c1F`, the growth is -26.7% (active).
The result for `CCCC[C@H](NC(=O)[C@H]1CCCCN1C)C(=O)N(C)[C@H](C[C@@H](OC(C)=O)c1nc(C(=O)N[C@@H](Cc2ccccc2)C[C@H](C)C(=O)OCC)cs1)C(C)C` reads 31.2% (inactive); that for `CCCCCCCCCCCC1CCCC(C)N1` (stereo not given), 73.3% (inactive); that for `O=C(CC1(O)C(=O)Nc2ccccc21)c1ccc(C(=O)NCC2CCC3(CC2)OOC2(CCCCC2)OO3)cc1` (stereo not given), 53.7% (inactive).
The result for `CCOC(=O)[C@@H](C)C[C@H](Cc1ccccc1)NC(=O)c1nc([C@@H](C[C@H](C(C)C)N(C)C(=O)[C@@H](NC(=O)[C@H]2CCCCN2C)C(C)C)OC(C)=O)sc1CCOCc1ccccc1` reads -48.6% (active).
With `O=C1NC(=O)C(=Cc2cn(CCCCCCn3c4ccccc4c(=O)c4ccccc43)c3ccccc23)C(=O)N1`, the growth is -26% (active).
For the molecule `Oc1c(Br)cc(Br)cc1Br.[Cu+2]`, the growth was 102% (inactive).
The result for `C[C@]12CC[C@@H]3c4ccc(OC(=O)Cc5ccc(N(CCCl)CCCl)cc5)cc4CC[C@H]3[C@@H]1CC[C@@H]2OC(=O)Cc1ccc(N(CCCl)CCCl)cc1` reads 104% (inactive); that for `COc1ccc(C2=NN(c3ccccc3)C(c3sc(N(CCCl)CCCl)nc3Cl)C2)cc1` (stereo not given), 69.3% (inactive).
The result for `O=C(O)C(F)F` reads 91.4% (inactive); that for `ClCc1ccc2ccccc2n1`, 84.1% (inactive).
As to `[Au+].[N-]=C=O.c1ccc(CN2[CH-]N(Cc3ccccc3)C(c3ccccc3)=C2c2ccccc2)cc1`, the growth is 72.7% (inactive).
Next, `N#CCC(=O)c1ccccc1`: 6.35% (active); `O=c1[nH]c(=O)n(Cl)c(=O)n1Cl`: 106% (inactive) and 117% (inactive); `CCOC(=O)C(NC(=O)C(Cc1ccc(N(CCCl)CCCl)cc1)NC(C)=O)C(C)C` (stereo not given): 92.3% (inactive).
Regarding `CCN1CC2(CN(CC)C1=S)C(=O)NC(=O)NC2=O`, the growth is 116% (inactive).
Next, `CN1CC(CNC(=O)OCc2ccccc2)CC2c3cccc4c3c(cn4C)CC21` (stereo not given): -42.6% (active).
Next, `[N-]=[N+]=NC(C(=O)O)c1ccccc1` (stereo not given): 126% (inactive).
Next, `COc1cc2c(cc1OC)C13CCN4CC5=CCOC6CC(=O)N2C1C6C5CC43` (stereo not given): 116% (inactive) and 108% (inactive); `O=C(NCCN1CC1)C(=O)NCCN1CC1`: 81.3% (inactive); `c1cnc2c(c1)ccc1ncccc12`: 109% (inactive).
Regarding `CC[C@H](C)[C@H](NC(=O)NC(C)(C)C)C(=O)N(C)[C@H](C[C@@H](OC(C)=O)c1nc(C(=O)N[C@@H](Cc2ccccc2)C[C@H](C)C(=O)OC)cs1)C(C)C`, the growth is 15.4% (inactive).
For the molecule `Cc1ccc(C(=O)NCCCOc2ccc(N)cc2Cl)cc1S(=O)(=O)F`, the growth was 84.6% (inactive).
Take `Cc1cnc(/C=C/C(=O)O)cc1-c1cc2c(cc1C)C(C)(C)CCC2(C)C`: the growth was 95.4% (inactive).
Take `Nc1nc([Se])c2ncn(C3OC(CO)C(O)C3O)c2n1` (stereo not given): the growth is 83.6% (inactive).
Next, `C=CC[Se]C(=O)c1ccccc1OC(C)=O`: -16.6% (active); `COc1c(O)c2c3c(c1OC)-c1ccccc1CC3N(C)CC2` (stereo not given): 120% (inactive).
The result for `CC1(C)CC(=O)CC(C)(C)N1N=O` reads 124% (inactive); that for `NC(N)=NC(N)=Nc1ccc(Cl)cc1`, 111% (inactive); that for `COc1ccc(Nc2ccc([N+](=O)[O-])cc2[N+](=O)[O-])cc1CN(CCCl)CCCl`, 10.1% (inactive).
Next, `COc1ccc(C2=CC(c3ccc(OC)c(OC)c3)c3c(c4ccccc4oc3=O)O2)cc1OC` (stereo not given): -8.37% (active).
With `ClCCN(CCCl)c1ccc(/C=N/Nc2ncnc3nc[nH]c23)cc1`, the growth is 49.8% (inactive).
The result for `CCOC(=O)[C@@H](C)C[C@H](Cc1ccccc1)NC(=O)c1csc([C@@H](C[C@H](C(C)C)N(C)C(=O)[C@@H](NC(=O)[C@H]2CCCCN2C)C(C)(C)C)OC(C)=O)n1` reads 10.7% (inactive); that for `CN1CCc2cc3c(cc2C1O)OCO3` (stereo not given), 99.4% (inactive) and 108% (inactive).
Turning to `O=P1(NCCCl)OCCCN1CCCl` (stereo not given), the growth was 99.1% (inactive).
Regarding `CC(=O)OC[C@]1(C)C=C2C(=O)[C@](C)(O)C3(CC3)C(C)=C2[C@H]1OC(=O)N(C)CCN(C)C(=O)OC(C)(C)C`, the growth is -62.5% (active).
Next, `CCOP(=O)(Cc1ccc(C#N)cc1)OCC`: 108% (inactive).

The values are drawn from PubChem BioAssay (NCI).
